Many of the other results were omitted from the sample, so hits are more common in it than they were.
Tgondii IFNg: blocks Toxoplasma gondii growth in the presence of IFN-gamma; Toxoplasma gondii growth in IFN-gamma-treated host cells; active compounds read low; activity change, negative = inhibition, % (concentration not given with the values); 69,000 tested, 3.8% active; AID 1259416; in the data active means activity change below about -70%, passing the limit was not always enough;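 further: host cells are HeLa cells infected with Toxoplasma gondii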
Each line names hits and unclear results; the compound was inactive in the other large screens; ! = not confirmed by another sample.

COc1cc2oc3cc(OC)c(OC)c(CC=C(C)C)c3c(=O)c2c(O)c1CC=C(C)C	none
CCn1c(SCc2nc(-c3cccc(C)c3)oc2C)nc2c(=O)[nH]cnc21	none
O=C1CC(c2ccc(O)cc2)Oc2cc(O)cc(O)c21 (stereo unspecified)	none
CO[C@H]1CCN(C(=O)c2cnc(C)cn2)[C@H]2CN(Cc3ccco3)C[C@@H]12	none
COC(=O)c1ccc(NC(=O)CCN2CC(N3CCCCC3C)C2)cc1 (stereo unspecified)	none
FC(F)(F)c1ccccc1-n1ccnc1	none
CC(C)Cc1nc(CN(C)Cc2ncc[nH]2)no1	none
Cc1oc(-c2ccc(OC(C)C)cc2)nc1CSc1nc2c(=O)[nH]cnc2n1-c1ccccc1	none
Cc1ccc(-c2nnc(-c3nc(Nc4ccc(F)cc4)c4ccccc4n3)o2)cc1	none
Cc1cccc(-c2nc(C)c(CCNS(=O)(=O)c3ccc(-c4ccccc4)cc3)s2)c1	Tgondii IFNg -83.9
Cc1ccc2c(c1)c1c3n2CCN=C3CCC1	none
CC1(C)CC(NC(=O)CC2C(=O)NCCN2Cc2cccnc2)CC(C)(C)N1 (stereo unspecified)	none
COc1ccc(C(=O)N2c3cc4c(cc3C(C)=CC2(C)C)OCO4)cc1	none
COc1cc(N2CCCC3(CCCC(=O)N3)C2)ncn1 (stereo unspecified)	none
COc1ccccc1CC(C)NC(=O)CC1C(=O)N(C)c2ccccc21 (stereo unspecified)	none
O=C(Cn1c(=O)cc(-c2nc(C3CC3)no2)c2ccccc21)NCCC1=CCCCC1	Tgondii IFNg -84.2
COc1ccc2nc(C)cc(SCC(=O)c3ccc(Cl)cc3)c2c1	none
Cc1oc(-c2ccc(NC(=O)c3cccc(N(C)C)c3)cc2)nc1Cn1cccn1	Tgondii IFNg -86
Cn1c2ccccc2c2n[nH]c(=O)nc21	Tgondii IFNg -105
Cc1cccnc1N1CCN(C(=O)c2cn(CC3CCCNC3)nn2)CC1 (stereo unspecified)	none
Cc1ccc(-c2cc(-c3ccccc3)nc3sc4c(c23)CCCC4)cc1	none
CCS(=O)(=O)N1CCC2(CC1)OC(=O)C(C)=C2C(=O)Nc1ccc(C)cc1C	none
Cc1oc(-c2ccccc2)nc1Cn1ccn2nc(-c3ccc4c(c3)OCO4)cc2c1=O	none
Cc1cccc(CN2C(=O)CCC23CCN(Cc2cccs2)CC3)c1	none
CC1CC(C)(C)N2C(=O)C(=O)c3cc(OC(=O)c4ccccc4)cc1c32 (stereo unspecified)	Tgondii IFNg -95.9
CCOC(=O)c1nc(-c2cccc(-n3cccc3)c2)no1	none
O=C(Nc1cccc(Cl)c1)N[C@H]1CC[C@H](CCn2cc(Cc3ccccc3)nn2)O[C@H]1CO	none
COC1C2CCC1N(c1ncccn1)C2 (stereo unspecified)	none
O=C(NCc1cccc(Cl)c1)c1ccc2c(c1)CCC(=O)N2Cc1ccccc1	Tgondii IFNg -99.5
Cc1oc(-c2ccc(NC(=O)c3ccc4c(c3)OCO4)cc2)nc1Cn1cccn1	Tgondii IFNg -91
O=C(C1CCC1)N1CC[C@H]2CN(Cc3ccc(Cl)cc3)S(=O)(=O)[C@@H]2CC1	none
CNC(=O)[C@H]1C[C@@H]2OCC[C@@H]2N(Cc2ccc(C)o2)C1	none
O=c1ccc2c([nH]1)CCN(Cc1nccs1)CC2	none
CCCN(CCC)S(=O)(=O)c1ccc(C(=O)O)cc1	none
CCCn1c(=O)c(-c2nc(-c3ccccc3Cl)no2)c(O)c2ccccc21	none
O=C(CC(Sc1ccc(Cl)cc1)c1ccc(Cl)cc1)c1ccccc1 (stereo unspecified)	Tgondii IFNg -112
CCc1ccccc1NC(=O)Cn1c(=O)cc(C(=O)N2CCc3ccccc3C2)c2ccccc21	none
CC1CC(N(C(=O)c2ccc3c(c2)OCO3)c2ccccc2)c2ccccc2N1 (stereo unspecified)	Tgondii IFNg -96.2
C[C@@H]1CN([C@@H](C)CO)C(=O)c2cc(/C=C/c3ccccc3)cnc2O[C@@H]1CN(C)S(=O)(=O)c1ccccc1F	none
CNCCCC12CCC(c3ccccc31)c1ccccc12	Tgondii IFNg -79!
CN1CCOCC1c1nccc(NCc2ccco2)n1 (stereo unspecified)	none
N[C@H]1C[C@@H]1c1ccc(-c2cccc(O)c2)cc1	none
COc1ccc(S(=O)(=O)N2CCC(c3ccc4c(C)nn(C)c4n3)CC2)cc1	Tgondii IFNg -91
C=CCOCC1CN(C(=O)CC2C=CCC2)Cc2nnn(C)c21 (stereo unspecified)	none
COC(=O)c1c(NCC(C)C)c2cc(F)ccc2[nH]c1=O	none
CCN(Cc1ccccc1F)C(=O)[C@H](N)CC(C)C	none

Screens deposited in PubChem BioAssay by Broad Institute.
